Common to all, as to test: DAPPL (digital affinity profiling via proximity ligation, sequencing); 10 mM Tris-HCl pH 7.5, 50 mM NaCl, 1 mM DTT, 4% glycerol, room temperature, 30 min; GST-TFs on glutathione beads, 16-mer random dsDNA library, 0.1% formaldehyde crosslink after washing; high values mean tight binding
Common to all, as to conditions: protein: recombinant; tags: N-terminal GST; dsDNA, one strand shown

One test has as its target T1, FLI1 (Homo sapiens, UniProt Q01543 1-452).
T1 sequence: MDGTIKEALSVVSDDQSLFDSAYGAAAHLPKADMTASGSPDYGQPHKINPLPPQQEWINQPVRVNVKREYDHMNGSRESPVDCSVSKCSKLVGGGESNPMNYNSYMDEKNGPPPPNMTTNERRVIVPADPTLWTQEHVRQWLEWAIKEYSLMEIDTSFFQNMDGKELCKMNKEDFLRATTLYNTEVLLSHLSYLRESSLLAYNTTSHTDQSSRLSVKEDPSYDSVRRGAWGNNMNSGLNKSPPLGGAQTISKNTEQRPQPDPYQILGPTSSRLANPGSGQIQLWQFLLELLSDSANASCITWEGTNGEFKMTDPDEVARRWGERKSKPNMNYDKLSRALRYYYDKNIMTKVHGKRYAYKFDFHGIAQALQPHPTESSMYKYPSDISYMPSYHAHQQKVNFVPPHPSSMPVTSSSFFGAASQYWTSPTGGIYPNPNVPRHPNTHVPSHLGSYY
A digest of the protocol:
(§1)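 Pools were built from human transcription factors expressed in yeast as GST fusions, captured on glutathione beads and DNA-barcoded, along with a tag-only sample. Incubation with 200 nmole of a 16-mer random double-stranded DNA library lasted 30 min at room temperature in Tris/NaCl/DTT/glycerol buffer, and was followed by washing, 0.1% formaldehyde crosslinking, proximity ligation, PCR amplification and Illumina NextSeq500 sequencing. Binding signal is the quotient of each hexamer's read frequency for a factor and its frequency for the tag-only sample.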

The target of the next test is T2, ELK1 (Homo sapiens, UniProt P19419 1-428).
T2 sequence: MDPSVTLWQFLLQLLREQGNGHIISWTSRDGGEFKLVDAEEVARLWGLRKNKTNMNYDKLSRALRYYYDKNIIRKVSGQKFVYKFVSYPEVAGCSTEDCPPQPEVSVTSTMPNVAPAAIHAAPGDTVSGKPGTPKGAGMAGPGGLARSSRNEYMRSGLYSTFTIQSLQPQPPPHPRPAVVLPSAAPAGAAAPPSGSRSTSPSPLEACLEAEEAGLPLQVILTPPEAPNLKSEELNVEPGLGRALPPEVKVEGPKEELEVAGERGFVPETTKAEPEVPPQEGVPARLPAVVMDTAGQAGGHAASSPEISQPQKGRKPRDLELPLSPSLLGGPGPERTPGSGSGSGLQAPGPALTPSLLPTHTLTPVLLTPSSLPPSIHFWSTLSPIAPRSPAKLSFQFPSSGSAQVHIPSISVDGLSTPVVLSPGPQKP
A digest of the protocol: as §1

The target in a further test is T3, GABPA (Homo sapiens, UniProt Q06546 1-454).
T3 sequence: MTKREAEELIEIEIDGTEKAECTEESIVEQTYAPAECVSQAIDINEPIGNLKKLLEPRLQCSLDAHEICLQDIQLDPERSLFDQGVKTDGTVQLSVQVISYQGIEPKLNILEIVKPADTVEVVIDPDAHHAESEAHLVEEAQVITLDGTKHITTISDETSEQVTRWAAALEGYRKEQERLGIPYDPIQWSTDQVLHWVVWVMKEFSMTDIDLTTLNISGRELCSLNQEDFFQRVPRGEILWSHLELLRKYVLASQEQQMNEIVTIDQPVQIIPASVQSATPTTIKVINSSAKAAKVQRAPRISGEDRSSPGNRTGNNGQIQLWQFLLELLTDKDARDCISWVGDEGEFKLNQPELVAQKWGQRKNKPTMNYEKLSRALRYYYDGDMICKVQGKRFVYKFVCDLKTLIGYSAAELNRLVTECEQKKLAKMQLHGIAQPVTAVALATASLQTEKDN
In short, it runs like this: as §1

For a further test, the target named is T4, ERG (Homo sapiens, UniProt P11308 1-479).
T4 sequence: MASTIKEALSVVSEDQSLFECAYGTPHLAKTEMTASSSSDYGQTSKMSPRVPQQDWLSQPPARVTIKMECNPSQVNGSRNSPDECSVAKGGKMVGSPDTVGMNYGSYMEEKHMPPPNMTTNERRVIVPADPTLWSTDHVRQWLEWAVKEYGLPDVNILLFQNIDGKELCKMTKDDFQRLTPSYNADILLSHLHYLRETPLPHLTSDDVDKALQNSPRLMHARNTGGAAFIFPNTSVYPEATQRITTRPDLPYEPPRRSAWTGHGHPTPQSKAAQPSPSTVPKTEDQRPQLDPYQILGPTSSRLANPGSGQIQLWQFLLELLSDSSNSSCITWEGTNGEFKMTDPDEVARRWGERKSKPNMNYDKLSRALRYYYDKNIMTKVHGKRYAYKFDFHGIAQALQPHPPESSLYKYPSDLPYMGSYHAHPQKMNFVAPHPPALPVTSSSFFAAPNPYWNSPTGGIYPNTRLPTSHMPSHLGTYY
A digest of the protocol: as §1

The target in another test is ELF1 (Homo sapiens, UniProt P32519 1-619). A digest of the protocol:
as §1

A further test deals with T5, EHF (Homo sapiens, UniProt Q9NZC4 1-300).
T5 sequence: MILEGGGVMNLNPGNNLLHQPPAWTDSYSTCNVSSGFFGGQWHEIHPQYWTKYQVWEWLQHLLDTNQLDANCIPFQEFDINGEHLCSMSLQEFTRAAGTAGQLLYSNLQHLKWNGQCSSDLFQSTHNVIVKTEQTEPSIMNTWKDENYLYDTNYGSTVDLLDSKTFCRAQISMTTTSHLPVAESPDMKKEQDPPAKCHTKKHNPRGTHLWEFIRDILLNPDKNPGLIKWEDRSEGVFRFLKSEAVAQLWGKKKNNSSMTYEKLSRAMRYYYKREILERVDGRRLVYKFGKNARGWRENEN
In short, it runs like this:
as §1

The next test has as its target SPI1 (Homo sapiens, UniProt P17947 1-270). In short, it runs like this: as §1
The next test has as its target SPIB (Homo sapiens, UniProt Q01892 1-262). In short, it runs like this:
as §1

For a further test, the target named is T6, ELK3 (Homo sapiens, UniProt P41970 1-407).
T6 sequence: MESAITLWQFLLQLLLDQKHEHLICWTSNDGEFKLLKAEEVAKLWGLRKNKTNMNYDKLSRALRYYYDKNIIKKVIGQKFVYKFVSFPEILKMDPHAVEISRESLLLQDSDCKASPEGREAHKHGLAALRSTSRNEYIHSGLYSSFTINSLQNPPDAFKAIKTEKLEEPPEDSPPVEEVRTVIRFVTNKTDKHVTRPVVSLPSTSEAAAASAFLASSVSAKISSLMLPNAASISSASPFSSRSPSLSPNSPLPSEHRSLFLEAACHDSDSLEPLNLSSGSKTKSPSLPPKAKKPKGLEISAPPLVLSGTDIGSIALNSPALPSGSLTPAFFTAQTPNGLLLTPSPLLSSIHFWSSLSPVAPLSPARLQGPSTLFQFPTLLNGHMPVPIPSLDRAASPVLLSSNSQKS
In short, it runs like this:
as §1

ELF1, sequence (P32519 whole entry): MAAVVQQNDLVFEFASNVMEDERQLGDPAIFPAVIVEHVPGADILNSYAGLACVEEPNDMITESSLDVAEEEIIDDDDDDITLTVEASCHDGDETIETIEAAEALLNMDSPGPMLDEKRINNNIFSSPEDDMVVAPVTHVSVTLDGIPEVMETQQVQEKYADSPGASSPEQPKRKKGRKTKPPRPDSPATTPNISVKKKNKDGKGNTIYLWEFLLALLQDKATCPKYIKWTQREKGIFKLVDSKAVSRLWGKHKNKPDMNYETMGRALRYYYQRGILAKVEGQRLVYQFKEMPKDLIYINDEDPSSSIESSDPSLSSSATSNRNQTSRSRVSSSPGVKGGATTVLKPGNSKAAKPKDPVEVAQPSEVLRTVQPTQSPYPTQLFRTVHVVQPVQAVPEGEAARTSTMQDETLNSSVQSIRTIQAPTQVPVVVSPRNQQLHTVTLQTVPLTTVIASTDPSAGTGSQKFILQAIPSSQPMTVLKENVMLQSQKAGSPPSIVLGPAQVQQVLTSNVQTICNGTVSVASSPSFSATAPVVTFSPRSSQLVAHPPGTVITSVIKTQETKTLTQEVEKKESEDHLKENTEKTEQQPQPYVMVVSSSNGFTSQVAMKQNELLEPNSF
SPIB, sequence (Q01892 whole entry): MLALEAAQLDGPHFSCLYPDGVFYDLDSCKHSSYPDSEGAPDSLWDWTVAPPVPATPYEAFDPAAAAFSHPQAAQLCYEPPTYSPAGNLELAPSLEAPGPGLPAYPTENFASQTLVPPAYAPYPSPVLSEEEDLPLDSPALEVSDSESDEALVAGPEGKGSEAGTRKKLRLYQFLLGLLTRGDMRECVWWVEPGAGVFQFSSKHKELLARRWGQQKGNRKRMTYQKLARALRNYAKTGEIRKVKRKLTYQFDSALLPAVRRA

TATTAC: the binding signal was 1.24 fold enrichment (6-mer frequency, TF over GST control) in the test with FLI1; 1.2 fold enrichment (6-mer frequency, TF over GST control) in the test with ELK1; 1.09 fold enrichment (6-mer frequency, TF over GST control) with GABPA; 1.16 fold enrichment (6-mer frequency, TF over GST control) in the test with ERG; 1.19 fold enrichment (6-mer frequency, TF over GST control) with ELF1; 1.19 fold enrichment (6-mer frequency, TF over GST control) with EHF. In addition, the binding signal with SPI1 was 1.12 fold enrichment (6-mer frequency, TF over GST control); in the test with SPIB, 1.21 fold enrichment (6-mer frequency, TF over GST control); with ELK3, 1.16 fold enrichment (6-mer frequency, TF over GST control).
Consider CCCGAT, for which the binding signal with FLI1 is 1.29 fold enrichment (6-mer frequency, TF over GST control); with ELK1 it was 1.17 fold enrichment (6-mer frequency, TF over GST control); with GABPA, 1.1 fold enrichment (6-mer frequency, TF over GST control); with ERG it was 1.14 fold enrichment (6-mer frequency, TF over GST control); in the test with ELF1 it was 1.16 fold enrichment (6-mer frequency, TF over GST control); in the test with EHF, 1.22 fold enrichment (6-mer frequency, TF over GST control). For the same sequence, the binding signal with SPI1 was 1.16 fold enrichment (6-mer frequency, TF over GST control); with SPIB, 1.26 fold enrichment (6-mer frequency, TF over GST control); with ELK3 it was 1.06 fold enrichment (6-mer frequency, TF over GST control).
Turning to AAATCC, the binding signal with FLI1 was 1.54 fold enrichment (6-mer frequency, TF over GST control); in the test with ELK1 it was 1.66 fold enrichment (6-mer frequency, TF over GST control); in the test with GABPA it was 1.5 fold enrichment (6-mer frequency, TF over GST control); with ERG, 1.81 fold enrichment (6-mer frequency, TF over GST control); with ELF1, 1.59 fold enrichment (6-mer frequency, TF over GST control); with EHF, 1.58 fold enrichment (6-mer frequency, TF over GST control). Also, the binding signal with SPI1 is 1.5 fold enrichment (6-mer frequency, TF over GST control); with SPIB it was 1.65 fold enrichment (6-mer frequency, TF over GST control); in the test with ELK3 it was 1.53 fold enrichment (6-mer frequency, TF over GST control).
As to TACCAC, the binding signal with FLI1 was 1.2 fold enrichment (6-mer frequency, TF over GST control); with ELK1, 1.32 fold enrichment (6-mer frequency, TF over GST control); with GABPA, 1.18 fold enrichment (6-mer frequency, TF over GST control); in the test with ERG, 1.17 fold enrichment (6-mer frequency, TF over GST control); in the test with ELF1, 1.32 fold enrichment (6-mer frequency, TF over GST control); with EHF, 1.23 fold enrichment (6-mer frequency, TF over GST control). For the same sequence, the binding signal in the test with SPI1 is 1.24 fold enrichment (6-mer frequency, TF over GST control); with SPIB, 1.26 fold enrichment (6-mer frequency, TF over GST control); with ELK3, 1.14 fold enrichment (6-mer frequency, TF over GST control).
ACTTTG: the binding signal in the test with FLI1 was 1.27 fold enrichment (6-mer frequency, TF over GST control); with ELK1 it was 1.29 fold enrichment (6-mer frequency, TF over GST control); with GABPA, 1.12 fold enrichment (6-mer frequency, TF over GST control); with ERG, 1.19 fold enrichment (6-mer frequency, TF over GST control); in the test with ELF1, 1.26 fold enrichment (6-mer frequency, TF over GST control); in the test with EHF, 1.19 fold enrichment (6-mer frequency, TF over GST control). The binding signal with SPI1 is 1.2 fold enrichment (6-mer frequency, TF over GST control); with SPIB, 1.16 fold enrichment (6-mer frequency, TF over GST control); in the test with ELK3 it was 1.07 fold enrichment (6-mer frequency, TF over GST control).
CTTTCC: the binding signal is 2.05 fold enrichment (6-mer frequency, TF over GST control) with FLI1; 1.9 fold enrichment (6-mer frequency, TF over GST control) with ELK1; 1.83 fold enrichment (6-mer frequency, TF over GST control) in the test with GABPA; 2.04 fold enrichment (6-mer frequency, TF over GST control) in the test with ERG; 1.89 fold enrichment (6-mer frequency, TF over GST control) in the test with ELF1; 2.05 fold enrichment (6-mer frequency, TF over GST control) in the test with EHF. The binding signal in the test with SPI1 was 1.84 fold enrichment (6-mer frequency, TF over GST control); with SPIB, 2.18 fold enrichment (6-mer frequency, TF over GST control); with ELK3 it was 2.1 fold enrichment (6-mer frequency, TF over GST control).
Turning to TCCTCG, the binding signal with FLI1 is 1.6 fold enrichment (6-mer frequency, TF over GST control); with ELK1, 1.33 fold enrichment (6-mer frequency, TF over GST control); with GABPA, 1.47 fold enrichment (6-mer frequency, TF over GST control); with ERG it was 1.42 fold enrichment (6-mer frequency, TF over GST control); with ELF1, 1.47 fold enrichment (6-mer frequency, TF over GST control); with EHF, 1.56 fold enrichment (6-mer frequency, TF over GST control). The binding signal with SPI1 is 1.46 fold enrichment (6-mer frequency, TF over GST control); with SPIB it was 1.32 fold enrichment (6-mer frequency, TF over GST control); in the test with ELK3, 1.49 fold enrichment (6-mer frequency, TF over GST control).

The values above are taken from article PMC7862700, “An all-to-all approach to the identification of sequence-specific readers for epigenetic DNA modifications on cytosine”.
